Measured values: the supplement of paper PMC9925115
Counter-ions that a name gives are not always drawn.

The molecules below were run on FLX1 + dox-induced PRKAR1A G325D (assay: difference in log2 fold change of viability vs plate median (dox-induced PRKAR1A G325D minus uninduced); higher = compound less effective when PKA is inhibited). Conditions: concentration: not stated (2 or 5 uM); 5 days.
Procedure: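 For each plate a log2 fold change vs the plate median was derived, and the values without dox were subtracted from those with dox, averaged over three biological replicates.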

| Structure (SMILES) | difference in log2 fold change of viability |
| --- | --- |
| COc1cc2nccc(Oc3ccc(NC(=O)NC4CC4)c(Cl)c3)c2cc1C(N)=O [Lenvatinib (E7080)] | -0.0902 |
| N#CC1(c2ccc(NC(=O)c3cccnc3NCc3ccncc3)cc2)CCCC1 [Apatinib] | 0.497 |
| Oc1cc(O)cc(/C=C/c2ccc(O)c(O)c2)c1 [Piceatannol] | -0.236 |
| COc1ccc(S(=O)(=O)N(C(C)=O)c2ccccc2/C=C/c2cc[n+]([O-])cc2)cc1 | 0.0942 |
| Cc1cc(NC(=O)c2cccc(NC(=O)/C=C/CN(C)C)c2)ccc1Nc1nccc(-c2cccnc2)n1 | -0.217 |
| CNc1nc(Nc2cn(C(C)(C)C#N)nc2C)ncc1C(F)(F)F | 0.145 |
| CCN1/C(=C/C(C)=O)Sc2ccc(OC)cc21 | -0.074 |
| CNC(=O)c1cc(Oc2ccc(NC(=O)Nc3ccc(Cl)c(C(F)(F)F)c3)cc2)ccn1 [Sorafenib] | 0.0478 |
| C[C@@H](NC(=O)c1ncnc(N)c1Cl)c1ncc(C(=O)Nc2cc(C(F)(F)F)c(Cl)cn2)s1 | -0.193 |
| CC(C)(C)c1cc(/C=C(\C#N)C(N)=S)cc(C(C)(C)C)c1O [Tyrphostin AG 879] | 0.264 |
| CCc1cnn2c(NCc3ccc[n+]([O-])c3)cc(N3CCCC[C@H]3CCO)nc12 | 0.265 |
| NC(=O)c1ncn([C@@H]2O[C@H](CO)[C@@H](O)[C@H]2O)c1N [AICAR (Acadesine)] | -0.0733 |
| Cc1c(CN2CCN(C(=O)[C@H](C)O)CC2)sc2c(N3CCOCC3)nc(-c3cnc(N)nc3)nc12 [Apitolisib (GDC-0980, RG7422)] | 0.628 |
| CN1CCN(c2cccc(Nc3nc4c(-c5ccc(S(C)(=O)=O)cc5)cccn4n3)c2)CC1 | -0.93 |
| Cc1[nH]c(/C=C2\C(=O)Nc3ccc(S(=O)(=O)Cc4c(Cl)cccc4Cl)cc32)c(C)c1C(=O)N1CCC[C@@H]1CN1CCCC1 | -0.266 |
| O=C(O)[C@]1(Cc2cccc(Nc3nccs3)n2)CC[C@@H](Oc2cccc(Cl)c2F)CC1 | -0.795 |
| COc1ccc(-c2nc(N3CCOCC3)c3sc(CN(C)c4ncc(C(=O)NO)cn4)cc3n2)cn1 | 0.159 |
| CNC(=O)c1cc(Oc2ccc(NC(=O)Nc3ccc(Cl)c(C(F)(F)F)c3)cc2)ccn1 [Sorafenib Tosylate] | -0.44 |
| CO[C@@H](C(=O)N1Cc2[nH]nc(NC(=O)c3ccc(N4CCN(C)CC4)cc3)c2C1)c1ccccc1 | 0.428 |
| Cc1cc(Nc2nc(N[C@@H](C)c3ccc(F)cc3)c(C#N)cc2F)n[nH]1 | -0.0432 |

| Structure (SMILES) | difference in log2 fold change of viability |
| --- | --- |
| Cn1ncc(Cl)c1-c1cc(C(=O)N[C@H](CN)Cc2ccc(F)c(F)c2)oc1Cl | -0.0579 |
| CCc1cc(Nc2nccc(-c3c(-c4ccc(OC)c(C(=O)Nc5c(F)cccc5F)c4)nc4ccccn34)n2)c(OC)cc1N1CCC(N2CCN(S(C)(=O)=O)CC2)CC1 | 0.164 |
| C=CCc1ccc(O)c(-c2ccc(O)c(CC=C)c2)c1 [Honokiol] | -1.37 |
| CCc1cccc(CC)c1NC(=O)N1Cc2[nH]nc(NC(=O)c3ccc(N4CCN(C)CC4)cc3)c2C1 | 0.41 |
| CC(C)(C)c1nc(-c2cccc(NS(=O)(=O)c3c(F)cccc3F)c2F)c(-c2ccnc(N)n2)s1 | 0.264 |
| Nc1ccc(-c2ccc3ncc4ccc(=O)n(-c5cccc(C(F)(F)F)c5)c4c3c2)cn1 [Torin 2] | 0.605 |
| O=C(NCCCNc1nc(Nc2cccc(NC(=O)N3CCCC3)c2)ncc1I)c1cccs1 | 0.621 |
| CC(C)(O)CC(=O)NCCn1ccc2ncnc(Nc3ccc(Oc4cccc(C(F)(F)F)c4)c(Cl)c3)c21 | -0.173 |
| O=c1ncn2nc(Sc3ccc(F)cc3F)ccc2c1-c1c(Cl)cccc1Cl | 2.06 |
| CCN1CCN(Cc2ccc(Nc3ncc(F)c(-c4cc(F)c5nc(C)n(C(C)C)c5c4)n3)nc2)CC1 | -0.0976 |
| COc1ccc(S(=O)(=O)N(CCO)c2ccccc2CN(C)C/C=C/c2ccc(Cl)cc2)cc1 [KN-93 Phosphate] | 0.66 |
| N#C/C(=C(/N)Sc1ccc(N)cc1)c1ccccc1C(F)(F)F | 0.1 |
| CN(C)CCCn1cc(C2=C(c3c[nH]c4ccccc34)C(=O)NC2=O)c2ccccc21 | -0.243 |
| CN(C)CCOc1ccc(-c2nc(-c3ccncc3)c(-c3ccc4c(c3)CC/C4=N\O)[nH]2)cc1 | -1.73 |
| NC(=O)c1ccc(N(C(N)=O)c2c(F)cccc2F)nc1-c1ccc(F)cc1F | 0.256 |
| O=C(NC[C@H](O)CO)c1ccncc1Nc1ccc(I)cc1F | -1.7 |
| O=C1NC(=O)[C@@H](c2cn3c4c(cccc24)CCC3)[C@@H]1c1c[nH]c2ccccc12 [Tivantinib (ARQ 197)] | 0.768 |
| N#Cc1c(Oc2ccc(F)c(NC(=O)Cc3cccc(C(F)(F)F)c3)c2)ccc2nc(NC(=O)C3CC3)sc12 | -0.168 |
| COc1cc2ncnc(Oc3ccc(CC(=O)Nc4cnn(C(C)C)c4)cc3)c2cc1OC | -0.126 |
| CCc1cncnc1N1CCN(Cc2nc3ccc(C(F)(F)F)cc3[nH]2)CC1 | -1.55 |
